# Data: PubChem BioAssay AID504379 (National Center for Advancing Translational Sciences (NCATS), 2011)
# Calls of active or inactive are those of the source. The rule behind the calls is not given here.
# Target: Thyrotropin receptor (Homo sapiens) (UniProt P16473)
# Assay: Concentration-response assay for inverse agonists of the thyroid stimulating hormone receptor: ELISA activity detection
# Conditions: HEK293-TSHR basal cAMP, ELISA chemiluminescence, 1 h
# Source text: TSH is an alpha/beta heterodimeric glycoprotein hormone secreted from the anterior pituitary gland which belongs to the glycoprotein hormone family. The actions of TSH are mediated by a seven-transmembrane receptor, which upon TSH binding couples preferentially to the G-alpha (s) protein (Gs), resulting in activation of adenylate cyclase and increase in cyclic adenosine 3', 5' monophosphate (cAMP). The TSH receptor (THSR) is mainly expressed in thyroid follicular cells and regulates their growth and function. This cell based assay was conducted on a TSHR transfected HEK 293 cell line, measuring cAMP stimulation using antibody-based Homogeneous Time Resolved Fluorescence (HTRF). Our goal is to identify small molecules that will inhibit (antagonize) the thyroid-stimulating hormone receptor (TSHR), a member of the 7 transmembrane-spanning receptor (7TMR) family of cell surface receptors. TSHR-mediated hyperthyroidism is important in thyroid pathology. The development of small molecule antagonists of TSHR may lead to therapeutic approaches for TSHR-mediated hyperthyroidism caused by constitutively activating mutations or stimulating auto-antibodies associated with Graves' disease. Graves' disease is the leading cause of hyperthyroidism and is caused by autoantibodies that stimulate TSHR (TsAbs) causing thyroid growth and unregulated overproduction of thyroid hormones and existing treatments have liabilities (agranulocytosis). In addition, TSHRs are known to be expressed in multiple extrathyroidal tissues including bone, brain, kidney, testis, fat and cells of the immune system but the role of the TSHR in these tissues is not clear. Therefore, TSHR antagonists/inverse agonists could be used as probes of extrathyroidal TSHR function. Finally, TSHR inverse agonists, which are a subclass of antagonists that inhibit agonist-independent (or basal or constitutive) TSHR signaling, could be used to inhibit TSH-independent signaling in patients with recurrent or metastatic thyroid cancer who are receiving thyroid hormone to suppress TSH. A confirmatory assay of TSHR inverse agonists was conducted on a HEK 293 cell line stably expressing the TSHR, using an ELISA based cAMP competition assay using cAMP-Screen Direct System (Applied Biosystems, Foster City, CA) to measure cAMP stimulation.
# Transiently transfected HEK-EM 293 cells or cells stably expressing TSHRs were seeded into 96-well plates at a density of 7 x10^4 cells per well in DMEM containing 10% FBS. Cells were cultured for 24 h before incubation for 20 min in HBSS/10 mM HEPES (pH 7.4). To determine basal cAMP production, cells were incubated for 1 h at 37 C in a humidified incubator in HBSS/HEPES containing 1mM IBMX (Sigma Chemical Co., St. Louis, MO) in the presence or absence of compound. The levels of cAMP in cells incubated in HBSS/HEPES without IBMX were subtracted in all experiments. After aspiration of the incubation medium, cells were lysed using lysis buffer of the cAMP-Screen Direct system (Applied Biosystems, Foster City, CA). The cAMP content of the cell lysate was determined using the method described in the manufacturer's protocol. The chemiluminescence signal was measured in a VICTOR3 V 1420 multilabel counter (PerkinElmer, Norwalk, CT). The potency (IC50) of the ligands were obtained from dose-response curves by data analysis with GraphPad Prism 4 for Windows.
# Sequence of Thyrotropin receptor (Homo sapiens) (P16473 whole entry, looked up): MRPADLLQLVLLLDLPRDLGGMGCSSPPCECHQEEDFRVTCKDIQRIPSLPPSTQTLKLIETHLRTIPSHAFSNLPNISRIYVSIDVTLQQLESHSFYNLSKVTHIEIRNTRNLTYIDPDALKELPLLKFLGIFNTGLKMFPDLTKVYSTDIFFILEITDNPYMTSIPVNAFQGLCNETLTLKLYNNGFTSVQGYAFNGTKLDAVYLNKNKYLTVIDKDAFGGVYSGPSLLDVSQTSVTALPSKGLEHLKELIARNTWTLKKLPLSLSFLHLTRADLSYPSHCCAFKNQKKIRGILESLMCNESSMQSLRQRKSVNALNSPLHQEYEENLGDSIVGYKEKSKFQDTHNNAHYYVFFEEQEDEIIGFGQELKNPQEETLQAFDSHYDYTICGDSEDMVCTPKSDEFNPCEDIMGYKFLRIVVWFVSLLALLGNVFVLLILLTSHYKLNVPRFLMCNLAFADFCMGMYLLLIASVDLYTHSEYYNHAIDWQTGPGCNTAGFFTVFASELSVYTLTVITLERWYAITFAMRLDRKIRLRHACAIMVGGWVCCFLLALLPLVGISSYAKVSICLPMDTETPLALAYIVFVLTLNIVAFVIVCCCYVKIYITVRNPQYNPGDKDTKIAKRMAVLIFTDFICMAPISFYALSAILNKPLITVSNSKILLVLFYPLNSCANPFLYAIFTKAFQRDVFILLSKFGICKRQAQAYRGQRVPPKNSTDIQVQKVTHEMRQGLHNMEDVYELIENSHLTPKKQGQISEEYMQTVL
Compound,IC50,outcome
COc1ccc(C2Nc3ccccc3C(=O)N2Cc2ccco2)cc1COc1c(C)cc(NC(C)=O)cc1C (stereo unspecified),6 µM (active),
COc1ccc(C2Nc3ccccc3C(=O)N2Cc2ccccc2)cc1COc1c(C)cccc1C (stereo unspecified),,inactive
COc1ccc(C2Nc3ccccc3C(=O)N2Cc2ccccn2)cc1COc1c(C)cccc1C (stereo unspecified),,inactive
COc1ccc(C2Nc3ccccc3C(=O)N2Cc2cccnc2)cc1COc1c(C)cccc1C (stereo unspecified),7 µM (active),
COc1ccc(C2Nc3ccccc3C(=O)N2Cc2cccs2)cc1COc1c(C)cccc1C (stereo unspecified),,inactive
COc1ccc(C2Nc3ccccc3C(=O)N2Cc2ccco2)cc1CSc1c(C)cccc1C (stereo unspecified),,inactive
Cc1cccc(C)c1OCc1cccc(C2Nc3ccccc3C(=O)N2Cc2ccco2)c1 (stereo unspecified),5 µM (active),
COc1ccc(C2Nc3ccccc3C(=O)N2Cc2ccc(C)o2)cc1COc1c(C)cccc1C (stereo unspecified),,inactive
COc1ccc(C2Nc3ccccc3C(=O)N2Cc2ccco2)cc1COc1ccccc1C (stereo unspecified),,inactive
COc1ccc(C2Nc3cccc(O)c3C(=O)N2Cc2ccco2)cc1COc1c(C)cc(NC(C)=O)cc1C (stereo unspecified),,inactive
CCc1cccc(CC)c1OCc1cc(C2Nc3ccccc3C(=O)N2Cc2ccco2)ccc1OC (stereo unspecified),11 µM (active),
